Assay results taken from PubChem BioAssay.
The source made the active and inactive calls.

Experiments:
[1] = compound effects on lung adenocarcinoma cell viability – A549, calcein-AM fluorescence, 48 h, basal, profiling panel (AID 1162); conditions: higher = more signal
[2] = compound effects on differentiated 3T3-L1 adipocyte viability – cell-based, 3T3-L1 adipocytes, calcein-AM fluorescence, 48 h, basal, profiling panel (AID 1163); conditions: 3T3-L1 adipocytes viability, higher = more signal
[3] = compound effects on hepatocellular carcinoma cell viability – HepG2, calcein-AM fluorescence, 48 h, basal, profiling panel (AID 1164); conditions: higher = more signal
[4] = compound effects on multiple myeloma cell viability – MM1S, calcein-AM fluorescence, 48 h, basal, profiling panel (AID 1165); conditions: higher = more signal
[5] = calcein-AM signal in unstimulated myeloma cells – cell-based, calcein-AM fluorescence, 48 h, PK04 Diversity Set, profiling panel (AID 1166); conditions: higher = more signal; RPMI8226 myeloma viability, calcein-AM fluorescence, 48 h unless noted;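 further: cells grown under basal conditions without added stimulus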
[6] = JC-1 mitochondrial signal, unstimulated HepG2 cells – cell-based, JC-1 fluorescence, 24 h, 100 nL compound, profiling panel (AID 1167); conditions: HepG2 mitochondrial potential, higher = more signal
[7] = JC-1 mitochondrial signal, unstimulated adipocytes – cell-based, JC-1 fluorescence, 3T3-L1 adipocytes, 24 h, 100 nL compound, profiling panel (AID 1168); conditions: JC-1 mitochondrial fluorescence; higher = more signal, called active from +8 up or from −8 down unless noted
[8] = JC-1 mitochondrial signal, unstimulated myeloma cells – cell-based, JC-1 fluorescence, RPMI8226, 24 h, 100 nL compound, profiling panel (AID 1169); conditions: higher = more signal; RPMI8226 myeloma, JC-1 mitochondrial potential fluorescence, 24 h unless noted
[9] = JC-1 mitochondrial signal, unstimulated MM1S myeloma – cell-based, JC-1 fluorescence, 24 h, 100 nL compound, profiling panel (AID 1170); conditions: MM1S mitochondrial potential, higher = more signal
[10] = resazurin metabolic signal in A549 cells – cell-based, resazurin fluorescence, 24 h, PK04 Diversity Set, profiling panel (AID 1171); conditions: A549 viability; higher = more signal, called active from +8 up or from −8 down unless noted
Further: test concentration not given here.

Structure (SMILES)	z-score [1]	z-score [2]	z-score [3]	z-score [4]	z-score [5]	z-score [6]	z-score [7]	z-score [8]	z-score [9]	z-score [10]
CCCC=C(CCC)[C@@H](NP(=O)(c1ccccc1)c1ccccc1)c1ccccc1	-0.0868	-0.298	0.559	-0.687	-1.27	-1.95	0.21 (inactive)	0.368	-1.5	1.82 (inactive)
CCOC(=O)[C@H]1CC=C2C(=O)Oc3ccccc3[C@@H]21	-0.961	-0.214	-1.13	-1.35	-0.132	-0.417	0.846 (inactive)	0.979	-1.08	0.991 (inactive)
C=C(CC1(C(C)NP(=O)(c2ccccc2)c2ccccc2)CC1)c1ccccc1 (stereo not given)	-2.12	0.844	-1.07	-3.18	-4.71	-2.36	-0.793 (inactive)	-0.819	-0.133	2.93 (inactive)
COC(=O)[C@@]1(Cc2ccc(F)cc2)[C@H]2c3cc(C(=O)N(C)C)[nH]c3C[C@H]2CN1C(=O)c1ccccc1	-0.632	-0.597	0.337	0.334	-0.425 [setting not given]	0.174	0.0376 [setting not given] (inactive)	-0.101 [setting not given]	-0.872	-0.868 [setting not given] (inactive)
OCc1ccc(C2=CC(C3CC3)N(Cc3sc4ccccc4c3Cl)CC2)cc1 (stereo not given)	-1.09	0.656	-0.328	-3.17	-3.29	0.353	0.501 (inactive)	-0.913	-0.434	-0.497 (inactive)
c1ccc(-c2cc3c(nc2-c2ccccc2)CCNC3)cc1	0.765	-0.106	0.246	0.195	0.145	0.506	-0.239 (inactive)	0.179	-0.0254	0.983 (inactive)
COC(=O)NCC=Cc1nc(CCC=CC(=O)O[C@H]2CC3CC(=O)O[C@@H](C=CCC(C)C)C[C@@H]4CC[C@H](C)[C@@H](C[C@@H](OC)C[C@H](C2)O3)O4)co1	-1.61	-0.804	-1.29	-2.61	-2.97	0.49	0.249 (inactive)	-0.908	-2.54	-4.04 (inactive)
CN1CCC(c2ccc(CO)cc2)=CC1C1CC1 (stereo not given)	0.169	-0.228	0.061	-1.25	0.0447	-0.851	-0.625 (inactive)	0.604	-0.409	-0.374 (inactive)
CCCc1cc2c(n1Cc1cccc(Cl)c1)C(C)C1CN(C(=O)c3ccccc3)C(C)(C(=O)OC)C21 (stereo not given)	-1.22	-0.278	0.101	-2.71	-4.69	1.4	-1.82 (inactive)	-0.795	-1.61	-0.474 (inactive)
O=P(c1ccccc1)(c1ccccc1)N1CC2(CC2)CC(O)(c2ccccc2)C1 (stereo not given)	-1.76	-0.388	-1.15	-0.183	-0.475	-0.846	-0.654 (inactive)	0.232	-0.372	-0.488 (inactive)
CCc1cc2c(nc1CC)CCN(CCC(C)=NOC)C2	0.151	0.504	0.0911	0.69	-2.14	2.55	-1.37 (inactive)	1.07	0.196	-0.521 (inactive)
COc1cc2c(cc1O)C=[N+](C)CC2	1.82	0.775	0.496	-0.0896	0.245	0.424	0.964 (inactive)	-0.0385	-0.635	-1.52 (inactive)
C=C(CC1(CNP(=O)(c2ccccc2)c2ccccc2)CC1)c1ccccc1	-1.21	-0.457	-1.36	-0.159	-0.614	-1.41	-0.531 (inactive)	0.29	-0.987	0.344 (inactive)
CCCc1cc2c(n1Cc1ccc(C)cc1)C(C)C1CN(C(=O)c3ccccc3)C(C)(C(=O)OC)C21 (stereo not given)	0.345	-0.441	1.11	-2.84	-4.73	2.34	-0.268 (inactive)	0.00271	-1.59	-1.58 (inactive)
CN1CCc2nc(CO)c(CO)cc2C1	1.18	0.593	0.0749	-1.02	0.672	0.302	-0.23 (inactive)	0.38	1.04	0.515 (inactive)
C[C@@H]1Cc2c(cnc3c2CN(C)CC3)CO1	0.298	0.288	-0.153	-1.39	0.089	0.389	0.284 (inactive)	-0.258	0.677	0.707 (inactive)
